Results reported in PubChem BioAssay (EPA / NIEHS).
The source made the active and inactive calls. Rule for the calls: active = hit-call score of the fitted dose curve at least 0.9, where 1 is the maximum; inactive = score below 0.9.

Experiments:
[1] = APR_HepG2_CellLoss_72hr: Apredica 72-hour HepG2 Assay for Cell Loss (AID 2282915); conditions: high-content imaging
In short: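 HepG2 cells exposed 72 h to compound at 0.39–200 uM (10 concentrations, duplicate) in 0.5% DMSO. Fixed with 3.7% formaldehyde and Hoechst 33342-stained. Imaged at 20x; nuclear count gives cell number, fitted bidirectionally versus DMSO.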

[2] = APR_HepG2_P-H2AX_72hr: Apredica 72-hour HepG2 Assay for H2AX Phosphorylation (AID 2282916); conditions: imaging, actives raise or lower the signal;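 note: phospho-histone H2A.x immunostain intensity per cell marking DNA damage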
In short: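 HepG2 cells treated 72 h at 0.39–200 uM, 0.5% DMSO final, duplicates. Formaldehyde-fixed, Triton-permeabilised, immunostained for phospho-H2A.x with Hoechst; fluorescence imaged at 20x, bidirectional fit versus DMSO.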

[3] = APR_HepG2_MitoMembPot_72hr: Apredica 72-hour HepG2 Assay for Mitochondrial Membrane Potential (AID 2282917); conditions: imaging, actives raise or lower the signal
In short: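 HepG2 cells dosed 72 hr with compound at 0.39–200 uM in duplicate, 0.5% v/v DMSO final. Mitochondria stained with 250 nM MitoTracker Red CMXRos for 30 min before formaldehyde fixation, imaged by high-content fluorescence; bidirectional fit versus DMSO.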

[4] = APR_HepG2_MitoticArrest_72hr: Apredica 72-hour HepG2 Assay for Mitotic Arrest (AID 2282918); conditions: high-content imaging, actives raise or lower the signal
In short: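 High-content imaging of fixed human HepG2 cells after 72 h compound exposure (0.39–200 uM, duplicates, 0.5% DMSO); mitotic arrest scored from phospho-histone H3 and nuclear Hoechst staining relative to DMSO.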

[5] = APR_HepG2_MicrotubuleCSK_72hr: Apredica 72-hour HepG2 Assay for Microtubule CSK Stabilty (AID 2282919); conditions: HepG2 microtubule cytoskeleton, high-content imaging, actives raise or lower the signal
In short: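 HepG2 cells were exposed 72 hr to compound at 0.39–200 uM in duplicate (0.5% DMSO final), then fixed and permeabilized. Alpha-tubulin immunofluorescence was imaged by high-content microscopy, with bidirectional fitting against DMSO and taxol as positive control.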

[6] = APR_HepG2_P-H2AX_24hr: Apredica 24-hour HepG2 Assay for H2AX Phosphorylation (AID 2282920); conditions: high-content imaging, actives raise or lower the signal
In short: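 High-content imaging of phospho-histone H2A.x immunofluorescence, nuclei counterstained with Hoechst 33342, in fixed HepG2 cells. Compounds ran 0.39–200 uM in duplicate for 24 h, final DMSO 0.5%. Signal change fitted both directions against DMSO.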

[7] = APR_HepG2_StressKinase_72hr: Apredica 72-hour HepG2 Assay for Stress Kinase (AID 2282921); conditions: HepG2 stress kinase (phospho-c-Jun) imaging, actives raise or lower the signal
In short: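 HepG2 cells treated 72 hr with 0.39–200 uM compound, 0.5% v/v DMSO, duplicate wells. After formaldehyde fixation and Triton permeabilization, stained with anti-phospho-c-Jun (1:500) and Cy3 secondary, imaged at 20x. Fitted in both directions against DMSO.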

[8] = APR_HepG2_p53Act_72hr: Apredica 72-hour HepG2 Assay for p53 Activation (AID 2282923); conditions: high-content imaging, actives raise or lower the signal;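 note: average cellular p53 protein immunofluorescence intensity in HepG2 cells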
In short: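 HepG2 cells exposed 72 h to 0.39–200 uM in 0.5% DMSO, duplicates. Fixed, permeabilized cells immunostained for p53 (Cy5) with Hoechst; imaged at 20x, fluorescence analyzed bidirectionally against DMSO.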

[9] = APR_HepG2_MitoMass_72hr: Apredica 72-hour HepG2 Assay for Mitochondrial Mass (AID 2282924); conditions: high-content imaging, actives raise or lower the signal;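 note: MitoTracker Red CMXRos stain intensity per cell imaged as mitochondrial mass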
In short: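 HepG2 cells dosed 72 hr at 0.39–200 uM (0.5% DMSO), in duplicate. MitoTracker Red CMXRos 250 nM loaded 30 min before formaldehyde fixation; high-content fluorescence imaging, bidirectional fit versus DMSO.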

[10] = APR_HepG2_StressKinase_24hr: Apredica 24-hour HepG2 Assay for Stress Kinase (AID 2282922); conditions: HepG2 stress kinase (phospho-c-Jun) imaging, actives raise or lower the signal
In short: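 HepG2 cells exposed 24 h to 0.39–200 uM compound in duplicate (0.5% v/v DMSO final). Cells fixed in 3.7% formaldehyde, permeabilized and immunostained for phospho-c-Jun; read by high-content fluorescence imaging, fitted bidirectionally against DMSO.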

Measured: AC50

COP(=S)(OC)SCn1nnc2ccccc2c1=O
active: [1] 100 µM
not listed: [9] | [10]
inactive: all other assays above

OC(c1ccc(Cl)cc1)(c1ccc(Cl)cc1)C(Cl)(Cl)Cl
active: [1] 32.2 µM | [5] 32.2 µM | [6] 68.8 µM
not listed: [10]
inactive: all other assays above

CC(C)Nc1nc(Cl)nc(NC(C)C)n1
not listed: [9] | [10]
inactive: all other assays above

CC(C)(C)C(=O)C(Oc1ccc(Cl)cc1)n1cncn1 (stereo not drawn)
active: [1] 78.6 µM
not listed: [10]
inactive: all other assays above

O=P(O)(O)CCCl
not listed: [9] | [10]
inactive: all other assays above

CC(C)NC(=O)N1CC(=O)N(c2cc(Cl)cc(Cl)c2)C1=O
inactive: all assays above

CCCCC(O)(Cn1cncn1)c1ccc(Cl)cc1Cl (stereo not drawn)
active: [1] 74.4 µM | [6] 109 µM | [7] 122 µM | [8] 120 µM
not listed: [9]
inactive: all other assays above

Cc1nc(N(C)C)nc(OC(=O)N(C)C)c1C
not listed: [8] | [9]
inactive: all other assays above

CCCN(CC)CC1COC2(CCC(C(C)(C)C)CC2)O1 (stereo not drawn)
active: [1] 69.3 µM | [2] 80.6 µM | [4] 70.2 µM | [5] 62.5 µM
not listed: [9]
inactive: all other assays above

CCOc1cc(C(C)(C)C)ccc1C1COC(c2c(F)cccc2F)=N1 (stereo not drawn)
active: [1] 103 µM | [5] 47.2 µM
inactive: [2] | [3] | [4] | [7]

COC(=O)c1c(C(F)F)nc(C(F)(F)F)c(C2=NCCS2)c1CC(C)C
active: [1] 60.5 µM | [5] 72.7 µM
not listed: [9]
inactive: all other assays above

CC(C)N1C(=O)c2ccccc2NS1(=O)=O
not listed: [9] | [10]
inactive: all other assays above

COCc1cnc(C2=NC(C)(C(C)C)C(=O)N2)c(C(=O)O)c1 (stereo not drawn)
inactive: [1] | [2] | [3] | [4] | [5] | [7]

CC1(C)CON(Cc2ccccc2Cl)C1=O
not listed: [9] | [10]
inactive: all other assays above

CCSC(=O)N1CCCCCC1
not listed: [9] | [10]
inactive: all other assays above

CCCCC(C#N)(Cn1cncn1)c1ccc(Cl)cc1 (stereo not drawn)
active: [1] 103 µM
not listed: [10]
inactive: all other assays above

COc1cc(Cl)c(OC)cc1Cl
inactive: all assays above

COc1ccc(-c2ccccc2)cc1NNC(=O)OC(C)C
inactive: all assays above

CCCC(=NOCC)C1=C(O)CC(CC(C)SCC)CC1=O (stereo not drawn)
not listed: [9]
inactive: all other assays above

CN/C(=N\[N+](=O)[O-])NCc1cnc(Cl)s1
not listed: [10]
inactive: all other assays above

CNC(=O)N(C)c1nnc(C(C)(C)C)s1
not listed: [9]
inactive: all other assays above

N#Cc1c[nH]cc1-c1cccc2c1OC(F)(F)O2
active: [1] 13 µM | [2] 16.1 µM | [5] 19.3 µM
not listed: [9]
inactive: all other assays above

CCN(CC)c1nc(C)cc(OP(=S)(OC)OC)n1
not listed: [10]
inactive: all other assays above

Cc1ccc(N=CN(C)C=Nc2ccc(C)cc2C)c(C)c1
active: [4] 82.4 µM | [5] 163 µM | [6] 154 µM
not listed: [10]
inactive: all other assays above

CCNC(=O)NC(=O)C(C#N)=NOC
not listed: [6] | [8] | [9]
inactive: all other assays above

CCCCOCN(C(=O)CCl)c1c(CC)cccc1CC
inactive: [6] | [8] | [9]
active: [1] 30.6 µM | [2] 113 µM | [3] 33.2 µM | [4] 181 µM | [5] 10.6 µM | [7] 13.2 µM

O=C(Nc1ccccc1-c1ccc(Cl)cc1)c1cccnc1Cl
not listed: [9] | [10]
inactive: all other assays above

CCOP(=O)(OCC)Oc1nc(Cl)c(Cl)cc1Cl
not listed: [9] | [10]
inactive: all other assays above

CC1(C)CCC(=Cc2ccc(Cl)cc2)C1(O)Cn1cncn1 (stereo not drawn)
not listed: [9]
inactive: all other assays above

CC(C)=CC1C(C(=O)OCc2coc(Cc3ccccc3)c2)C1(C)C (stereo not drawn)
active: [1] 40.1 µM | [3] 159 µM | [5] 74.2 µM
inactive: [2] | [4] | [7]

CC(C)C1(C)N=C(c2ncccc2C(=O)O)NC1=O (stereo not drawn)
not listed: [9]
inactive: all other assays above

CS(=O)(=O)c1cc(C(F)(F)F)ccc1C(=O)c1cnoc1C1CC1
inactive: all assays above

N#CN=C1SCCN1Cc1ccc(Cl)nc1
not listed: [10]
inactive: all other assays above

COc1cc(OC)nc(NC(=O)NS(=O)(=O)c2ncccc2OCC(F)(F)F)n1
not listed: [9]
inactive: all other assays above

Cn1c(-c2ccccc2)cc(-c2ccccc2)[n+]1C
not listed: [9] | [10]
inactive: all other assays above
